Each compound was assayed against T1, Arginase-2, mitochondrial (Homo sapiens) (UniProt P78540) (assay: in vitro enzyme assay to detect the production of urea directly proportional to the activity of Arginase II). Conditions: 33.3 µM.
T1 sequence (whole entry): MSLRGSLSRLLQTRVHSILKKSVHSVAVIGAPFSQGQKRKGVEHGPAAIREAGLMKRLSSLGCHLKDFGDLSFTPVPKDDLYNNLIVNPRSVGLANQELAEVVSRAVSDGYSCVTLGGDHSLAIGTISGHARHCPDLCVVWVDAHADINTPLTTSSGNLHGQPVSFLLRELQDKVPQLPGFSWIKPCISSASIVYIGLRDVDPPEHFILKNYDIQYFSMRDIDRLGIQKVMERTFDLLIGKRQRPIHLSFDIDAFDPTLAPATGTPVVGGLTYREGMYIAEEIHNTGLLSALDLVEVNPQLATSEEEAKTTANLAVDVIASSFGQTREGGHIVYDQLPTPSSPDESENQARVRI
Format: functional
Design: scale not given: in the data most compounds retested in dose-response had high values

| Structure (SMILES) | Percent Effect |
| --- | --- |
| Cc1cnn(CC2CCCN2CC(=O)Nc2cc(C(C)(C)C)no2)c1 (stereo not given) | -0.615% |
| O=C(NCCCNc1ccccc1)c1scnc1Cl | 0.444% |
| Cc1noc(Cl)c1CCC(=O)N1CCc2sccc2C1 | -2.22% |
| COCC1CC2(CCN(Cc3ccc(OC)cc3)CC2)CN1C(C)C (stereo not given) | -4.05% |
| CCCN1CCCn2nc(CNS(=O)(=O)c3cccc(C#N)c3)cc2C1 | 2.45% |
| CC(C)c1cc(N2CCN(c3ccc(O)cc3)CC2)n2nccc2n1 | 5.25% |
| CC(Cn1cccn1)NC(=O)Cc1cccs1 (stereo not given) | 3.99% |
| CCCC(=O)N1CCC2(CC1)CC(NC(C)=O)c1ccccc1O2 (stereo not given) | 7.31% |
| Cc1cnn(CC2CN(CC(=O)N(C)Cc3cccs3)CCO2)c1 (stereo not given) | 9.31% |
| CCN1CCN(C(=O)NCCOc2ccc3c(c2)OCO3)CC1 | 1.84% |
| COc1ccc(C(=O)NCCCn2ccnc2)c(OC)n1 | 0% |
| CN1CCCn2c(nc(CNC(=O)c3ccsc3)cc2=O)C1 | 6.07% |
| Clc1ccccc1-c1nc(CNC2CCc3ncnn3C2)cs1 (stereo not given) | 0.41% |
| CCS(=O)(=O)c1ncc(CN(C)Cc2ccccn2)n1CCOC | 2.45% |
| COc1ncccc1CNC(=O)c1cccc(C)n1 | -5.74% |
| Cn1nc2c(cc1=O)CN(Cc1nc(C(C)(C)C)no1)CC2 | 4.88% |
| O=C(O)c1cc(S(=O)(=O)N2CCOc3ccccc32)ccc1F | -0.82% |
| COc1ccc(CNC(=O)N2CCC(Cc3cnn(C)c3)C2)cc1C (stereo not given) | 4.92% |
| O=C(c1ccccn1)N1Cc2nccn2CC(CN2CCOCC2)C1 (stereo not given) | 5.67% |
| CCOC1COC2(CCN(S(=O)(=O)c3cccc(F)c3)CC2)C1 (stereo not given) | 6.07% |

| Structure (SMILES) | Percent Effect |
| --- | --- |
| Cc1ccc(CN2CCCn3c(nc(CN4CCCC4)cc3=O)C2)s1 | -2.02% |
| COc1ccc(F)cc1C(=O)N(C)Cc1cc(C)on1 | -0.41% |
| CCc1nc(C)ncc1C(=O)N1CCCC(n2nc(C)nc2C)C1 (stereo not given) | -3.69% |
| CCC(O)CN1CCN(C(=O)c2sccc2OC)CC1 (stereo not given) | -3.89% |
| CN(Cc1noc(C2CC2)n1)C1CCN(Cc2ccncc2)C1 (stereo not given) | 7.38% |
| CCCC(C)C(=O)N1CCC(n2cccc2C(=O)OC)CC1 (stereo not given) | 1.43% |
| CC(=O)N1N=C(c2ccccc2)OC1C(=O)NCCc1cccc(Cl)c1 (stereo not given) | 2.65% |
| Cc1occc1C(=O)N1CC[C@@H](N2CCOCC2)[C@@H]1Cc1ccccc1 | -2.83% |
| CO[C@@H]1CCN(C(=O)c2ccccn2)[C@H]1Cc1ccccc1 | -0.457% |
| Cc1cc(CN(C)C(=O)c2ccnc(N(C)C)c2)no1 | 2.22% |
| CCn1ccnc1CN1CCN(CC(O)c2ccccc2)CC1 (stereo not given) | 4.51% |
| Cc1nn(C)c(N(C)C)c1CNCCCN(C)S(C)(=O)=O | 5.33% |
| O=C1CC(c2ccco2)c2sc(C(=O)O)c(-c3ccccc3)c2N1 (stereo not given) | -3.85% |
| Cc1cccc(CN2C(=O)CCC23CCN(Cc2cccn2C)CC3)n1 | 0.457% |
| Nc1nc2nc(C3CCCN(C(=O)c4cscn4)C3)ccc2s1 (stereo not given) | -9.29% |
| CCc1ccc(O)c(C(=O)NC2CCN(C(=O)OC)CC2)c1 | 4.51% |
| CS(=O)(=O)N1CCC[C@]2(C[C@@H](Oc3ncccc3F)CO2)C1 | 4.05% |
| Fc1cccc(-c2nc(CN3CCn4c(nnc4C4CC4)C3)co2)c1 | 1.33% |
| CC(c1nc(C2CC2)no1)N1CCN(Cc2ccsc2)CC1 (stereo not given) | -1.64% |
| Cc1cc(CN(C)C(=O)c2ccc(C(F)(F)F)nc2)no1 | 3.1% |

What follows are compounds tested against T2, Proteasome subunit beta (Trypanosoma cruzi) (UniProt O96673) (assay: Trypanosoma cruzi proteasome chymotrypsin-like activity (TcProtChymo) assay.). Conditions: 9.37 µM.
T2 sequence (whole entry): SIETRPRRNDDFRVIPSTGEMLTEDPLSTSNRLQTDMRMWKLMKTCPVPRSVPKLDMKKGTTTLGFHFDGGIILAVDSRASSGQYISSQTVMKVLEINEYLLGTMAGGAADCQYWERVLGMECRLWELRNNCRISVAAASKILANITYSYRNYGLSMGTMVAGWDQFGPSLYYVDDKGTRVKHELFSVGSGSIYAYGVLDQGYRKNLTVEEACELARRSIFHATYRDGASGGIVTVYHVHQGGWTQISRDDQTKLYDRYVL
Format: functional
Design: scale not given: in the data most compounds retested in dose-response had high values

| Structure (SMILES) | Percent Effect |
| --- | --- |
| Cc1cnn(CC2CCCN2CC(=O)Nc2cc(C(C)(C)C)no2)c1 (stereo not given) | 6.84% |
| O=C(NCCCNc1ccccc1)c1scnc1Cl | 8.06% |
| Cc1noc(Cl)c1CCC(=O)N1CCc2sccc2C1 | 22.8% |
| COCC1CC2(CCN(Cc3ccc(OC)cc3)CC2)CN1C(C)C (stereo not given) | 0.0883% |
| CCCN1CCCn2nc(CNS(=O)(=O)c3cccc(C#N)c3)cc2C1 | 19.4% |
| CC(C)c1cc(N2CCN(c3ccc(O)cc3)CC2)n2nccc2n1 | 19.7% |
| CC(Cn1cccn1)NC(=O)Cc1cccs1 (stereo not given) | 6.36% |
| CCCC(=O)N1CCC2(CC1)CC(NC(C)=O)c1ccccc1O2 (stereo not given) | -0.0858% |
| Cc1cnn(CC2CN(CC(=O)N(C)Cc3cccs3)CCO2)c1 (stereo not given) | 13.8% |
| CCN1CCN(C(=O)NCCOc2ccc3c(c2)OCO3)CC1 | 12.6% |
| COc1ccc(C(=O)NCCCn2ccnc2)c(OC)n1 | 10.6% |
| CN1CCCn2c(nc(CNC(=O)c3ccsc3)cc2=O)C1 | 5.56% |
| Clc1ccccc1-c1nc(CNC2CCc3ncnn3C2)cs1 (stereo not given) | -0.427% |
| CCS(=O)(=O)c1ncc(CN(C)Cc2ccccn2)n1CCOC | 5.65% |
| COc1ncccc1CNC(=O)c1cccc(C)n1 | 18.5% |
| Cn1nc2c(cc1=O)CN(Cc1nc(C(C)(C)C)no1)CC2 | 6.19% |
| O=C(O)c1cc(S(=O)(=O)N2CCOc3ccccc32)ccc1F | 10.8% |
| COc1ccc(CNC(=O)N2CCC(Cc3cnn(C)c3)C2)cc1C (stereo not given) | 11.2% |
| O=C(c1ccccn1)N1Cc2nccn2CC(CN2CCOCC2)C1 (stereo not given) | 8.56% |
| CCOC1COC2(CCN(S(=O)(=O)c3cccc(F)c3)CC2)C1 (stereo not given) | 19.9% |

| Structure (SMILES) | Percent Effect |
| --- | --- |
| Cc1ccc(CN2CCCn3c(nc(CN4CCCC4)cc3=O)C2)s1 | 2.38% |
| COc1ccc(F)cc1C(=O)N(C)Cc1cc(C)on1 | 14.1% |
| CCc1nc(C)ncc1C(=O)N1CCCC(n2nc(C)nc2C)C1 (stereo not given) | 0.0853% |
| CCC(O)CN1CCN(C(=O)c2sccc2OC)CC1 (stereo not given) | 0.526% |
| CN(Cc1noc(C2CC2)n1)C1CCN(Cc2ccncc2)C1 (stereo not given) | 14.4% |
| CCCC(C)C(=O)N1CCC(n2cccc2C(=O)OC)CC1 (stereo not given) | 2.46% |
| CC(=O)N1N=C(c2ccccc2)OC1C(=O)NCCc1cccc(Cl)c1 (stereo not given) | 8.05% |
| Cc1occc1C(=O)N1CC[C@@H](N2CCOCC2)[C@@H]1Cc1ccccc1 | 7.33% |
| CO[C@@H]1CCN(C(=O)c2ccccn2)[C@H]1Cc1ccccc1 | 6.95% |
| Cc1cc(CN(C)C(=O)c2ccnc(N(C)C)c2)no1 | 4.67% |
| CCn1ccnc1CN1CCN(CC(O)c2ccccc2)CC1 (stereo not given) | 6.91% |
| Cc1nn(C)c(N(C)C)c1CNCCCN(C)S(C)(=O)=O | 10.2% |
| O=C1CC(c2ccco2)c2sc(C(=O)O)c(-c3ccccc3)c2N1 (stereo not given) | 27.7% |
| Cc1cccc(CN2C(=O)CCC23CCN(Cc2cccn2C)CC3)n1 | 16.9% |
| Nc1nc2nc(C3CCCN(C(=O)c4cscn4)C3)ccc2s1 (stereo not given) | 19.1% |
| CCc1ccc(O)c(C(=O)NC2CCN(C(=O)OC)CC2)c1 | 5.89% |
| CS(=O)(=O)N1CCC[C@]2(C[C@@H](Oc3ncccc3F)CO2)C1 | 10.3% |
| Fc1cccc(-c2nc(CN3CCn4c(nnc4C4CC4)C3)co2)c1 | 8.4% |
| CC(c1nc(C2CC2)no1)N1CCN(Cc2ccsc2)CC1 (stereo not given) | 3.67% |
| Cc1cc(CN(C)C(=O)c2ccc(C(F)(F)F)nc2)no1 | 1.27% |

From ChEMBL document CHEMBL3988442, “University of Dundee, Small-Polar-MMV Screening Library” (2021)
